The nature of experiment [1]: NCI Yeast Anticancer Drug Screen. Data for the rad50 strain (AID 155).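 Note: 0% = growth of vehicle-only cultures of the same strain.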 Conditions: S. cerevisiae rad50 strain growth inhibition, stronger effect = higher value. The procedure, abridged: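 Cells are treated with compound, grown, and their growth is then scored against vehicle-only cultures of the same repair-deficient yeast strain.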
Experiment [2] in a line: NCI Yeast Anticancer Drug Screen. Data for the mec2-1 strain (AID 157). To be noted: S. cerevisiae mec2-1 strain, stronger effect = higher value. In short, it runs like this:
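Vehicle-treated cultures served as reference for growth inhibition of compound-exposed mec2-1 yeast.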

A short description of experiment [3]: NCI Yeast Anticancer Drug Screen. Data for the sgs1 mgt1 strain (AID 161).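 Note: 0% = growth of cultures given vehicle only.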 Conditions: S. cerevisiae sgs1 mgt1 strain, stronger effect = higher value. In short, it runs like this: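 Read-out: growth inhibition vs vehicle controls. Cells: mutant yeast strain deficient in DNA damage repair.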
A short description of experiment [4]: NCI Yeast Anticancer Drug Screen. Data for the cln2 rad14 strain (AID 165).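 Note: 0% = growth equal to vehicle treated cultures.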 To be noted: S. cerevisiae cln2 rad14 strain, stronger effect = higher value. In short, it runs like this:
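Each compound was tested on cln2 rad14 yeast. Inhibition of growth was calculated against vehicle-exposed controls.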

Experiment [5] is described as follows: NCI Yeast Anticancer Drug Screen. Data for the bub3 strain (AID 167). Conditions: S. cerevisiae bub3 mutant strain, stronger effect = higher value. The procedure, abridged:
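Part of a panel of yeast mutants defective in DNA damage repair or cell cycle regulation. Each strain is grown with compound, and inhibition is calculated relative to solvent-treated cultures.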

Experiment [6] in a line: NCI Yeast Anticancer Drug Screen. Data for the mlh1 rad18 strain (AID 175). To be noted: S. cerevisiae mlh1 rad18 strain growth inhibition, stronger effect = higher value. The procedure, abridged:
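Vehicle-treated cultures served as the reference for growth inhibition in a yeast strain carrying DNA damage repair alterations exposed to each compound.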

The mark [7] stands for this setting: at 5.0 µM (retest, dose inferred, filed as 0.5).
The mark [8] stands for this setting: at 50.0 µM (retest, dose inferred, filed as 5.0).

Molecules are shown by their SMILES. About 79,000 compounds went through this panel and 15% of them were active in at least one assay; those are over-represented in the sample as a whole. A number with no mark means an inactive call. Activity calls are given as the source filed them. Cut-off read from the data, not from the text of the source: active = growth inhibition above about 70%; inactive = the rest.

Take `CN(C)S(=O)(=O)c1cc(Cl)ccc1NN`: the growth inhibition in experiment [1] (setting [7]) is -114%; in experiment [1] (setting [8]), -20%; in experiment [1] (at 50.0 µM), 59.6%; in experiment [2] (setting [7]), -44%; in experiment [2] (setting [8]), -41%; in experiment [2] (at 50.0 µM) it was 36.9%. The growth inhibition in experiment [3] (setting [7]) is -56%; in experiment [3] (setting [8]), -21%; in experiment [3] (at 50.0 µM) it was 44%; in experiment [4] (setting [7]), -41%; in experiment [4] (setting [8]), -22%; in experiment [4] (at 50.0 µM), 19.2%. Moreover, the growth inhibition is -71% in experiment [5] (setting [7]); -14% in experiment [5] (setting [8]); 78.4% (active) in experiment [5] (at 50.0 µM); -119% in experiment [6] (setting [7]); -32% in experiment [6] (setting [8]); 48.6% in experiment [6] (at 50.0 µM).

In the case of `COc1ccc(-c2c(C(=O)O)[nH]c3ccccc23)cc1`, the growth inhibition in experiment [1] (setting [7]) was 38%; in experiment [1] (setting [8]), 90% (active); in experiment [1] (at 50.0 µM), 96.8% (active); in experiment [2] (setting [7]), 12%; in experiment [2] (setting [8]), 87% (active); in experiment [2] (at 50.0 µM), 97.5% (active). In addition, the growth inhibition in experiment [3] (setting [7]) was 35%; in experiment [3] (setting [8]), 98% (active); in experiment [3] (at 50.0 µM), 97.5% (active); in experiment [4] (setting [7]) it was 25%; in experiment [4] (setting [8]) it was 88% (active); in experiment [4] (at 50.0 µM), 98.5% (active). The growth inhibition is 58% in experiment [5] (setting [7]); 98% (active) in experiment [5] (setting [8]); 96.2% (active) in experiment [5] (at 50.0 µM); 65% in experiment [6] (setting [7]); 97% (active) in experiment [6] (setting [8]); 99% (active) in experiment [6] (at 50.0 µM).

As to `O=C(O)Cc1cccc(O)c1`, the growth inhibition in experiment [1] (setting [7]) was 0%; in experiment [1] (setting [8]), -3%; in experiment [1] (at 50.0 µM) it was 10.5%; in experiment [2] (setting [7]) it was 3%; in experiment [2] (setting [8]) it was -1%; in experiment [2] (at 50.0 µM), 41.9%. Besides, the growth inhibition in experiment [3] (setting [7]) is -3%; in experiment [3] (setting [8]), -4%; in experiment [3] (at 50.0 µM) it was -1.9%; in experiment [4] (setting [7]), -8%; in experiment [4] (setting [8]), 1%; in experiment [4] (at 50.0 µM) it was 35.1%. Moreover, the growth inhibition in experiment [5] (setting [7]) is -1%; in experiment [5] (setting [8]), 1%; in experiment [5] (at 50.0 µM), 5.8%; in experiment [6] (setting [7]), 0%; in experiment [6] (setting [8]) it was -3%; in experiment [6] (at 50.0 µM), -0.1%.

In the case of `Cn1cnc(=S)c2[nH]cnc21`, the growth inhibition in experiment [1] (setting [7]) was -1%; in experiment [1] (setting [8]), -2%; in experiment [1] (at 50.0 µM), 10.9%; in experiment [2] (setting [7]), -3%; in experiment [2] (setting [8]), -4%; in experiment [2] (at 50.0 µM), -0.45%. The growth inhibition in experiment [3] (setting [7]) was -2%; in experiment [3] (setting [8]), -5%; in experiment [3] (at 50.0 µM), -4.55%; in experiment [4] (setting [7]), -2%; in experiment [4] (setting [8]), -4%; in experiment [4] (at 50.0 µM), 59.6%. Besides, the growth inhibition in experiment [5] (setting [7]) was 0%; in experiment [5] (setting [8]) it was -5%; in experiment [5] (at 50.0 µM), -8.5%; in experiment [6] (setting [7]), -4%; in experiment [6] (setting [8]), -1%; in experiment [6] (at 50.0 µM) it was 4.05%.

As to `COc1ccc(/C=C2\Sc3scc(-c4ccc([N+](=O)[O-])cc4)[n+]3C2=O)cc1OC`, the growth inhibition was 3% in experiment [1] (setting [7]); 4% in experiment [1] (setting [8]); 39.3% in experiment [1] (at 50.0 µM); -6% in experiment [2] (setting [7]); 20% in experiment [2] (setting [8]); 55% in experiment [2] (at 50.0 µM). In addition, the growth inhibition was -3% in experiment [3] (setting [7]); 11% in experiment [3] (setting [8]); 66% in experiment [3] (at 50.0 µM); 0% in experiment [4] (setting [7]); -4% in experiment [4] (setting [8]); 28.6% in experiment [4] (at 50.0 µM). The growth inhibition in experiment [5] (setting [7]) is 9%; in experiment [5] (setting [8]), 16%; in experiment [5] (at 50.0 µM) it was 83% (active); in experiment [6] (setting [7]) it was 3%; in experiment [6] (setting [8]), 12%; in experiment [6] (at 50.0 µM), 65.8%.

For the compound `O=C(Nc1ccccc1)O/N=C1/CCCC/C1=C\c1ccccc1`, the growth inhibition in experiment [1] (setting [7]) is 26%; in experiment [1] (setting [8]), 77% (active); in experiment [1] (at 50.0 µM), 88.4% (active); in experiment [2] (setting [7]), 41%; in experiment [2] (setting [8]), 85% (active); in experiment [2] (at 50.0 µM), 90.1% (active). Besides, the growth inhibition in experiment [3] (setting [7]) was 57%; in experiment [3] (setting [8]), 86% (active); in experiment [3] (at 50.0 µM) it was 88.3% (active); in experiment [4] (setting [7]), 65%; in experiment [4] (setting [8]), 85% (active); in experiment [4] (at 50.0 µM), 84.4% (active). Besides, the growth inhibition was 54% in experiment [5] (setting [7]); 87% (active) in experiment [5] (setting [8]); 81.6% (active) in experiment [5] (at 50.0 µM); 35% in experiment [6] (setting [7]); 88% (active) in experiment [6] (setting [8]); 84.1% (active) in experiment [6] (at 50.0 µM).

In the case of `CC1C(c2ccc(Cl)cc2)c2cc3c(cc2OC1N1CCOCC1)OCO3` (stereo not given), the growth inhibition in experiment [1] (setting [7]) was -19%; in experiment [1] (setting [8]), 6%; in experiment [1] (at 50.0 µM), 48.4%; in experiment [2] (setting [7]), -30%; in experiment [2] (setting [8]), -7%; in experiment [2] (at 50.0 µM), 58.4%. Moreover, the growth inhibition in experiment [3] (setting [7]) was -24%; in experiment [3] (setting [8]), -4%; in experiment [3] (at 50.0 µM), 82.2% (active); in experiment [4] (setting [7]), -27%; in experiment [4] (setting [8]), 5%; in experiment [4] (at 50.0 µM), 90% (active). The growth inhibition in experiment [5] (setting [7]) was -29%; in experiment [5] (setting [8]), -24%; in experiment [5] (at 50.0 µM) it was 91.3% (active); in experiment [6] (setting [7]), -39%; in experiment [6] (setting [8]), 8%; in experiment [6] (at 50.0 µM), 59.4%.

Regarding `CC(C)c1ccc2c(c1)CCC1C(C)(CN)CCCC21C` (stereo not given), the growth inhibition in experiment [1] (setting [7]) is 27%; in experiment [1] (setting [8]), 100% (active); in experiment [1] (at 50.0 µM), 99.2% (active); in experiment [2] (setting [7]), 0%; in experiment [2] (setting [8]), 100% (active); in experiment [2] (at 50.0 µM), 99.6% (active). For the same compound, the growth inhibition in experiment [3] (setting [7]) is 35%; in experiment [3] (setting [8]), 100% (active); in experiment [3] (at 50.0 µM) it was 99.5% (active); in experiment [4] (setting [7]), -6%; in experiment [4] (setting [8]), 99% (active); in experiment [4] (at 50.0 µM), 98.7% (active). The growth inhibition is 10% in experiment [5] (setting [7]); 100% (active) in experiment [5] (setting [8]); 99.3% (active) in experiment [5] (at 50.0 µM); 32% in experiment [6] (setting [7]); 100% (active) in experiment [6] (setting [8]); 99.1% (active) in experiment [6] (at 50.0 µM).

In the case of `CN(C)CC(C)(C)C(/C=C/c1ccccc1)=N\Nc1ccccc1`, the growth inhibition was 3% in experiment [1] (setting [7]); 61% in experiment [1] (setting [8]); 98.1% (active) in experiment [1] (at 50.0 µM); 0% in experiment [2] (setting [7]); 68% in experiment [2] (setting [8]); 90.2% (active) in experiment [2] (at 50.0 µM). The growth inhibition is 12% in experiment [3] (setting [7]); 72% (active) in experiment [3] (setting [8]); 97.8% (active) in experiment [3] (at 50.0 µM); 6% in experiment [4] (setting [7]); 47% in experiment [4] (setting [8]); 97.3% (active) in experiment [4] (at 50.0 µM). The growth inhibition in experiment [5] (setting [7]) was 1%; in experiment [5] (setting [8]) it was 91% (active); in experiment [5] (at 50.0 µM), 98.6% (active); in experiment [6] (setting [7]) it was 2%; in experiment [6] (setting [8]), 76% (active); in experiment [6] (at 50.0 µM), 98.3% (active).

Turning to `COc1cc(C(c2cc3c(cc2O)OCO3)N2CCN(C(c3cc(OC)c(O)c(OC)c3)c3cc4c(cc3O)OCO4)CC2)cc(OC)c1O` (stereo not given), the growth inhibition was -3% in experiment [1] (setting [7]); 7% in experiment [1] (setting [8]); 26.3% in experiment [1] (at 50.0 µM); 1% in experiment [2] (setting [7]); 16% in experiment [2] (setting [8]); 41% in experiment [2] (at 50.0 µM). In addition, the growth inhibition in experiment [3] (setting [7]) was -2%; in experiment [3] (setting [8]) it was 15%; in experiment [3] (at 50.0 µM) it was 43.6%; in experiment [4] (setting [7]) it was 0%; in experiment [4] (setting [8]), -12%; in experiment [4] (at 50.0 µM), -36.5%. Besides, the growth inhibition was 1% in experiment [5] (setting [7]); 10% in experiment [5] (setting [8]); 33.8% in experiment [5] (at 50.0 µM); 0% in experiment [6] (setting [7]); 7% in experiment [6] (setting [8]); 51.2% in experiment [6] (at 50.0 µM).

The values above are taken from PubChem BioAssay (NCI).
